# Assay results reported in PubChem BioAssay.
# Several values for one entry are separate records, joined by “and”; a condition that tells them apart may be missing. Identical values can stand only once. Activity calls are given as the source filed them. Unless noted, no rule for the calls is given here.
# Legend:
# [1] = viability loss with induced miR-34 in A549 – imaging, A549 dox-inducible miR-34, nuclei and caspase counts, primary screen (AID 1347080;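 active = compounds whose cell count with miR-34 switched on is under 0.7 times the count with it off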); settings: A549 miR-34 inducible, Hoechst nuclei count, 48 h
# [2] = compounds altering viability of human ES cells (AID 493140); settings: human embryonic stem cell survival screen; stronger effect = higher value;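 also: cells exposed to compounds for four days before counting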
# [3] = chitosan synthesis blockers in C. neoformans – flow cytometry, Cibacron Brilliant Red staining (AID 1347148); settings: Cryptococcus neoformans chitosan, stronger effect = lower value; at 10 µM unless noted;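 also: compound exposure lasted three days at 37 degrees C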
# [4] = compounds altering circadian rhythm period length – cell-based, LOPAC library, luminescence reporter (AID 2774); settings: circadian reporter cells, at 7 µM, actives lie on both sides;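 also: values are relative to mean of DMSO wells on each plate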
# [5] = tested on: Hepatitis C virus NS3 helicase; assay: blockers of NS3h binding to ssDNA – biochemical, fluorescence polarization, LOPAC1280 library, primary screen (AID 687035; in the data active = inhibition above about 37%); settings: Purified HCV NS3 helicase, Cy5-dT15 ssDNA binding fluorescence polarization; stronger effect = higher value; concentration not given here
# [6] = compounds altering Cy5-DNA-NS3h complex signal – biochemical, LOPAC1280, artefact control for HCV NS3 helicase inhibitor project (AID 687037); settings: Cy5-DNA-NS3h complex fluorescence interference counterscreen
# [7] = blockers of cellular phospholipid synthesis – cell-based, LOPAC library, screen 4, primary screen (AID 1347384); settings: animal cells, phospholipid biosynthesis inhibition screen; at 10 µM
# [8] = galactose survival enhancers in mitochondrial complex I cybrids – cell-based, galactose medium, ATP luminescence, primary screen (AID 1645843;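 active = z-score of at least 1.8 in each of two replicates, scored against plate mean and spread of sample wells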;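 also: positive z means more ATP and so rescue of galactose-driven cybrid death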); settings: complex I mutant cybrid cells, 72 h, stronger effect = higher value
# [9] = P. berghei load reduction in hepatocytes – cell-based, HepG2, luciferase luminescence, HepG2 viability, primary screen (AID 624349; in the data active = parasite load remaining mostly below about 12%, no sharp cut-off; inactive = mostly above about 10%;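 also: 100% = mean of DMSO negative control wells on the same plate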); settings: P. berghei liver stage in HepG2, luciferase luminescence, concentration not given here; parasite load remaining: stronger effect = lower value; viability: measured here: HepG2 viability without parasites
# [10] = MELAS cybrid and Rieske KO viability enhancers – cell-based, MELAS cybrids, Rieske KO mouse fibroblasts, CellTiter-Glo, primary screen (AID 1508586;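 active = mean z-score across replicates of 1.96 or higher in either the MELAS or the Rieske mutant cell line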;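 also: z relative to plate mean and SD of compound and empty wells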); settings: low glucose
# [11] = stronger effect = lower value, cell number ratio, induced over uninduced
# [12] = measured here: relative caspase fold change +Dox/-Dox
# [13] = measured here: total cells with miR-34 induction, stronger effect = lower value
# [14] = measured here: total cells without miR-34 induction
# [15] = MELAS cybrid survival, CellTiter-Glo 48 h, stronger effect = higher value
# [16] = Rieske KO mouse fibroblast survival, CellTiter-Glo 72 h
smiles,measurement,setting,value
CCCCC[C@H](O)/C=C/[C@H]1[C@H](O)CC(=O)[C@H]1C/C=C\CCCC(=O)O,fold change,[1]; [11],0.969 (inactive)
same,fold change,[1]; [12],1.41
same,cell count,[1]; [13],5730
same,cell count,[1]; [14],5910
CCCCCCCCC#CCC#CCC#CCCCC(=O)O,survival,[2],97.9 (inactive)
same,fold change,[1]; [11],0.872 (inactive) and 1.12 (inactive)
same,fold change,[1]; [12],1.12 and 0.534
same,cell count,[1]; [13],5490 and 6070
same,cell count,[1]; [14],6300 and 5430
same,fold fluorescence,[3],6.11 (inactive)
CCCCC/C=C/C=C1/C(=O)C=C[C@@H]1C/C=C\CCCC(=O)O,survival,[2],82.2 (inactive)
same,fold change,[1]; [11],1.04 (inactive) and 0.838 (inactive) and 1.58 (inactive)
same,fold change,[1]; [12],1.45 and 1.36 and 1.03
same,cell count,[1]; [13],5600 and 6330 and 6250
same,cell count,[1]; [14],5380 and 7550 and 3960
same,fold fluorescence,[3],6.54 (inactive)
CCCCC/C=C\C/C=C\C/C=C\C/C=C\CCCC(=O)OCC,fold change,[1]; [11],0.807 (inactive)
same,fold change,[1]; [12],0.655
same,cell count,[1]; [13],5170
same,cell count,[1]; [14],6410
CCCCCCCC/C=C\CCCCCCCCCCCC(=O)O,fold change,[1]; [11],1.01 (inactive)
same,fold change,[1]; [12],0.826
same,cell count,[1]; [13],6030
same,cell count,[1]; [14],5990
CCCCCCCCCCC/C=C\C(C)(C)/C=C\CCCC(=O)O,period change,[4],-0.11 h (inactive)
same,survival,[2],88.8 (inactive)
same,inhibition,[5],0% (inactive)
same,fluorescence ratio (interference),[6],0.9 (inactive)
same,fold change,[1]; [11],0.986 (inactive) and 1.01 (inactive)
same,fold change,[1]; [12],1.15 and 1.25
same,cell count,[1]; [13],9810 and 5810
same,cell count,[1]; [14],9950 and 5750
same,fold fluorescence,[3],5.21 (inactive)
same,outcome,[7],inactive
same,z-score,[8],0.145 (inactive)
CCCCC[C@H](O)/C=C/C1=C(C/C=C\CCCC(=O)O)C(=O)CC1,survival,[2],130 (inactive)
same,fold change,[1]; [11],0.969 (inactive) and 0.886 (inactive)
same,fold change,[1]; [12],1.57 and 1.52
same,cell count,[1]; [13],6100 and 5600
same,cell count,[1]; [14],6300 and 6320
same,fold fluorescence,[3],3.98 (inactive)
CC/C=C\C/C=C\C/C=C\CCCCCCCCCC(=O)O,survival,[2],95.1 (inactive)
same,fold change,[1]; [11],1.09 (inactive) and 1.03 (inactive)
same,fold change,[1]; [12],1.26 and 1.06
same,cell count,[1]; [13],5750 and 5880
same,cell count,[1]; [14],5250 and 5730
same,fold fluorescence,[3],4.88 (inactive)
CC(C)=CCC/C(C)=C/CC/C(C)=C/CSCC(=O)O,survival,[2],89.7 (inactive)
same,fold change,[1]; [11],0.964 (inactive) and 0.982 (inactive)
same,fold change,[1]; [12],1.23 and 1.52
same,cell count,[1]; [13],5900
same,cell count,[1]; [14],6120 and 6010
same,fold fluorescence,[3],2.64 (inactive)
CC/C=C\C/C=C\C/C=C\C/C=C\C/C=C\CCCC(=O)O,survival,[2],106 (inactive)
same,fold change,[1]; [11],0.976 (inactive) and 0.979 (inactive)
same,fold change,[1]; [12],0.982 and 0.878
same,cell count,[1]; [13],5680 and 5960
same,cell count,[1]; [14],5820 and 6080
same,fold fluorescence,[3],4.6 (inactive)
CCCCC[C@H](O)/C=C/[C@H]1C(=O)C[C@H](O)[C@@H]1C/C=C\CCCC(=O)O,survival,[2],96.1 (inactive)
same,fold change,[1]; [11],0.966 (inactive) and 0.979 (inactive)
same,fold change,[1]; [12],1.13 and 1.66
same,cell count,[1]; [13],6220 and 5740
same,cell count,[1]; [14],6440 and 5870
same,fold fluorescence,[3],3.99 (inactive)
CCCCC/C=C\C/C=C\C/C=C\C/C=C\CCCC(=O)OC(CO)CO,survival,[2],72.6 (inactive)
same,fold change,[1]; [11],0.947 (inactive) and 1.01 (inactive)
same,fold change,[1]; [12],1.17 and 0.841
same,cell count,[1]; [13],6380 and 5230
same,cell count,[1]; [14],6740 and 5180
same,fold fluorescence,[3],5.06 (inactive)
CCCCC[C@H](O)/C=C/[C@H]1C=CC(=O)[C@@H]1CCCCCCC(=O)O,survival,[2],103 (inactive)
same,fold change,[1]; [11],0.912 (inactive) and 0.844 (inactive)
same,fold change,[1]; [12],1.4 and 1.79
same,cell count,[1]; [13],5980 and 4550
same,cell count,[1]; [14],6560 and 5390
same,fold fluorescence,[3],4.35 (inactive)
CC(C)(C)[C@]1(O)CCN2C[C@H]3c4ccccc4CCc4cccc(c43)[C@@H]2C1,period change,[4],0.045 hour (inactive) and 0.1 hour (inactive)
same,parasite load remaining,[9],63.7% (inactive)
same,viability,[9],156%
same,inhibition,[5],0% (inactive) and -5% (inactive)
same,fluorescence ratio (interference),[6],1 (inactive)
same,fold change,[1]; [11],1.18 (inactive) and 1.07 (inactive) and 0.945 (inactive)
same,fold change,[1]; [12],1.07 and 1.2 and 1.29
same,cell count,[1]; [13],6310 and 6160 and 8940
same,cell count,[1]; [14],5360 and 5740 and 9460
same,outcome,[7],inactive
same,z-score,[10]; [15],0.22 (inactive)
same,z-score,[10]; [16],-0.23
same,z-score,[8],-1.48 (inactive) and -1.34 (inactive) and -0.325 (inactive)
CCCCCCCC/C=C\C/C=C\C/C=C\CCCC(=O)NCCO,survival,[2],87.2 (inactive)
same,fold change,[1]; [11],0.911 (inactive) and 1.07 (inactive)
same,fold change,[1]; [12],0.981 and 0.763
same,cell count,[1]; [13],6100 and 5740
same,cell count,[1]; [14],6690 and 5350
same,fold fluorescence,[3],4.64 (inactive)
O=C(O)CNC(=O)C(CS)Cc1ccccc1 (stereo not drawn),period change,[4],-0.18 h (inactive)
same,survival,[2],4.92 (inactive)
same,parasite load remaining,[9],144% (inactive) and 78.5% (inactive)
same,viability,[9],103% and 75.5%
same,inhibition,[5],0% (inactive)
same,fluorescence ratio (interference),[6],1 (inactive)
same,fold change,[1]; [11],0.968 (inactive) and 0.835 (inactive) and 1 (inactive)
same,fold change,[1]; [12],1.08 and 1.52 and 1.29
same,cell count,[1]; [13],9910 and 8670 and 5950
same,cell count,[1]; [14],10200 and 10400 and 5920
same,outcome,[7],inactive
same,z-score,[10]; [15],-0.922 (inactive)
same,z-score,[10]; [16],0.154
same,z-score,[8],0.48 (inactive)
CCCCCCCCCCCCC/C=C/[C@@H](O)[C@@H](N)CO,survival,[2],98.4 (inactive) and 83.2 (inactive)
same,fold change,[1]; [11],0.985 (inactive) and 0.945 (inactive)
same,fold change,[1]; [12],1.13 and 1.49
same,cell count,[1]; [13],6200 and 6060
same,cell count,[1]; [14],6290 and 6410
same,fold fluorescence,[3],8.01 (inactive)
CCCCCCCCCCCCC/C=C/[C@@H](O)[C@H](CO)N(C)C,survival,[2],80.2 (inactive)
same,fold change,[1]; [11],1.08 (inactive) and 0.933 (inactive)
same,fold change,[1]; [12],1.39 and 1.34
same,cell count,[1]; [13],5480
same,cell count,[1]; [14],5090 and 5880
same,fold fluorescence,[3],6.79 (inactive)
CCCCCCCCCCCCC/C=C/[C@@H](O)[C@H](CO)NC(=O)CCCCCCC,survival,[2],77.3 (inactive)
same,fold change,[1]; [11],0.885 (inactive) and 1 (inactive)
same,fold change,[1]; [12],2.05 and 0.909
same,cell count,[1]; [13],5260 and 5480
same,cell count,[1]; [14],5940 and 5480
same,fold fluorescence,[3],4.66 (inactive)
